Screening data deposited in PubChem by National Center for Advancing Translational Sciences (NCATS).
An excerpt weighted towards active compounds, which were near 8% of everything screened.
Gal4-VP16 FLuc: inhibits Gal4-VP16 luciferase reporter, ROR gamma counter-screen. Drosophila S2 Gal4-VP16 UAS-luciferase, luminescence, 20 h. Potency, µM (top dose mostly 53.6 µM), without a hit: at the top dose activity, negative = inhibition, hits mostly inhibitors. actives 3.5% (n = 310,000). AID 2546;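 note: Gal4-VP16 expression switched on by copper sulfate through the metallothionein promoter; potency is the fitted concentration of half-maximal effect; nearly all actives have a fitted effect of over 50% in size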
ELG1 repair inh: ELG1-dependent DNA repair inhibition. HEK293T ELG1-luciferase reporter, luminescence, 16 h; DNA damage induced by 5-fluorouridine. Potency, µM (series often up to 46.1 µM), for the others: top-dose activity change, negative = inhibition, actives largely listed as inhibitors. actives 2.3% (n = 330,000); note: potency is the fitted concentration of half-maximal effect; nearly all actives have a fitted effect of over 55% in size
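Reporter activity after DNA damage by 5-fluorouridine is monitored. Compound-treated cells incubate 16 hr at 37 °C, then ONE-Glo is added for 30 min before luminescence reading.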
Coupling enz: counter-screen for Giardia aldolase inhibitors: coupling enzyme system; actives 0.67% (n = 290,000); AID 2472; activity change, negative = inhibition, % at 58.2 µM, hits read low; coupling enzyme system counterscreen, AmpLite Red fluorescence; in the data active = activity change below about -30%
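Compounds tested against the coupling enzymes alone at 57.5 uM final; readout was AmpLite Red fluorescence (525/598 nm) after 20 min at RT.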
RORgamma inh: blocks mouse ROR gamma transcriptional activity; P51450; actives 5.4% (n = 310,000); Potency, µM (top dose mostly 53.6 µM), without a hit: at the highest dose activity change, negative = inhibition, most hits filed as inhibitors; AID 2551; Drosophila S2 Gal4-RORgamma UAS-luciferase reporter, 20 h; note: potency is the fitted concentration of half-maximal effect; nearly all actives have a fitted effect of over 60% in size
Target sequence (P51450 whole entry, looked up, the tested form may be a part): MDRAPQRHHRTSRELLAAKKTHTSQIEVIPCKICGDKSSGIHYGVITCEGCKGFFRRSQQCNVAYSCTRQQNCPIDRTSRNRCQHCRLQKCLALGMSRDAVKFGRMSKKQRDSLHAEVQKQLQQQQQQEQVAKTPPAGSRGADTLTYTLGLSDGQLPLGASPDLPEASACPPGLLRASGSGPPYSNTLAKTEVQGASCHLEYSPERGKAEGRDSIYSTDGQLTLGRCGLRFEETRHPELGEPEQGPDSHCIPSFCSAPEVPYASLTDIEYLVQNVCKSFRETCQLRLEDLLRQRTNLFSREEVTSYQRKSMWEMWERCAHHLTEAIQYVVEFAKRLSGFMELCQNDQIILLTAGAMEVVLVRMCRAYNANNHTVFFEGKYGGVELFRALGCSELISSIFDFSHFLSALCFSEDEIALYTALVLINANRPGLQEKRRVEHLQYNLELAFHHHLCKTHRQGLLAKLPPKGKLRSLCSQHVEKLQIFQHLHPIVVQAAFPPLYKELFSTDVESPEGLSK
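In this cell-based reporter format, copper sulfate (700 uM final) drives Gal4–ROR gamma fusion expression from a metallothionein promoter in Drosophila Schneider cells; compounds preincubated 1 hr, reporter read after 20 hr at ambient temperature.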
TSHR antag: blocks TSH signaling through the human TSH receptor; P16473; TSHR-expressing cells, TSH-stimulated cAMP HTRF, 2 h; active compounds read low; activity change, negative = inhibition, % at 11.5 µM; actives 0.2% (n = 330,000); AID 504810;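 active = activity change below a set negative limit, meaning inhibition stronger than a set level, cut at about -70% in these data; inconclusive = activity change between two set negative limits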
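TSHR-expressing cells were treated with compounds, then stimulated with TSH at EC80 (4nM final) for 2 hours at 37 deg C. Cellular cAMP was measured by HTRF competition between lysate cAMP and cAMP-d2 for a cryptate-labelled anti-cAMP antibody.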
* = called active by the depositor; ? = inconclusive; . = no result given. Unless noted, calls come from the whole dose curve; as a rule, active = well fitted curve in the direction sought with a large enough effect; inconclusive = small, poorly fitted or top-dose-only effect, or another doubt; inactive = no such curve, though single readings can be large; an effect the other way counts as inactive or inconclusive. % is set by controls: 0 for no effect and ±100 for the full control effect.

SMILES	Gal4-VP16 FLuc	ELG1 repair inh	Coupling enz	RORgamma inh	TSHR antag
COc1cc(/C=C(\C#N)C(=O)NC2CCCCC2C)ccc1OS(=O)(=O)c1ccc(C)cc1 (stereo not drawn)	11.2µM*	?	-4.3	?	-27.3
CSC1=C(C#N)C(c2ccccc2Cl)C2=C(N1)c1ccccc1C2=O (stereo not drawn)	12.4%	2.7%	-3.3	-14.3%	1.6
COc1ccc(/C=C/C(=O)O)cc1S(=O)(=O)NCc1cccnc1	-0.3%	-2.7%	0.3	23.0%	0.6
C=CCN(CC=C)C(=S)NC(=O)c1ccc(-c2ccccc2)cc1	1µM*	-1.0%	3.6	0.501µM*	-7.1
Cc1nnc(NC(=O)c2sc3ccccc3c2Cl)s1	8.91µM*	?	-14.0	?	-20.8
C=CCN1CCN(C(=O)CCc2ccccc2)CC1	-5.5%	0.9%	6.7	-5.1%	-8.5
Cc1ccc[n+](CC(=O)Nc2c(Cl)cc(Cl)cc2Cl)c1	2.3%	?	-5.2	12.6µM*	-14.0
Cc1nc(/C(N)=N/OC(=O)c2c(-c3ccccc3Cl)noc2C)cs1	-27.4%	?	0.8	25.2%	-6.1
O=C(NC(=S)Nc1nc2ccccc2s1)c1ccco1	1.26µM*	?	-2.8	0.891µM*	-6.7
CCCCn1c(CNC(=O)c2cccs2)nc2ccccc21	?	2.3%	-1.2	11.2µM*	-9.4
COc1ccccc1-c1noc(CCCC(=O)NC2CCCC2)n1	4.2%	-19.3%	-1.8	-5.8%	-2.4
COc1cc(O)c(C(=O)c2ccccc2)cc1S(=O)(=O)O	7.9%	.	8.2	-10.3%	.
C#CCSc1nccc(-c2nn(-c3ccc(C)cc3)ccc2=O)n1	-8.0%	9.2µM*	0.6	34.3%	-1.8
CCOC(=O)c1[nH]c2ccc(OC)cc2c1NC(C)=O	-25.3%	-3.8%	-2.2	-3.7%	38.2
CC(Sc1nnc(-c2ccc(Cl)cc2Cl)n1Cc1ccccc1)C(=O)Nc1nccs1 (stereo not drawn)	-21.4%	-28.7%	1.2	11.2µM*	-9.5
COc1ccc(CNC(=O)CN2C(=O)c3ccc([N+](=O)[O-])cc3C2=O)cc1	19.2%	-8.4%	0.9	-6.8%	-0.3
COc1ccccc1NC1=C(C)C(=O)CC1	-4.1%	?	0.3	12.6µM*	9.6
Cc1ccc(-n2nc3c(N4CCC(C(=O)NCc5ccccc5C)CC4)nnc(C)c3c2C)cc1	?	-6.8%	0.8	12.6µM*	10.5
Cc1[nH]n(-c2ccccc2)c(=O)c1/C=N/N1C(=O)c2ccc3c4c(ccc(c24)C1=O)CC3	?	-1.2%	-1.9	10µM*	14.2
CCC1=NN(C(=O)C(=O)Nc2ccc(Br)cc2)C(O)(C(F)(F)F)C1 (stereo not drawn)	5.01µM*	-9.9%	1.7	2.82µM*	4.6
CCCCCCn1c(=O)c(-c2ccccc2)c(O)c2ccccc21	-11.4%	0.4%	4.1	1.1%	9.8
CCOc1ccc(N2CC(C(=O)NCc3ccc4c(c3)OCO4)CC2=O)cc1 (stereo not drawn)	0.2%	-14.0%	4.0	-14.0%	0.6
COc1ccc(NCC(=O)N/N=C/c2ccc3c(c2)OCCO3)cc1	-6.4%	-1.0%	0.6	0.126µM*	2.2
CCn1cc(C(=O)NCc2ccncc2)c(=O)c2cc(F)c(N3CCN(C(=O)c4ccco4)CC3)cc21	-4.3%	?	3.5	34.6%	-10.8
CCOC(=O)c1c(NC(=S)NC)sc2c1CC(C)(C)SC2	0.891µM*	-4.7%	-0.3	0.398µM*	-9.7
SMILES	Gal4-VP16 FLuc	ELG1 repair inh	Coupling enz	RORgamma inh	TSHR antag
CCN(CC)c1ccc(/C=N/NC(=O)C2CC2)cc1	18.5%	?	0.2	9.0%	-23.3
COc1ccc(S(=O)(=O)Cc2ccc(C(=O)NCc3ccccc3)o2)cc1	-12.1%	0.1%	1.7	20.3%	-3.8
Nc1ccc(C(=O)N2N=C(c3ccc(F)cc3)CC2(O)C(F)(F)F)cc1 (stereo not drawn)	-23.3%	-27.4%	-1.8	?	-1.4
Cc1cc(C(=O)N/N=C/c2cc(Cl)cc([N+](=O)[O-])c2O)c2ccccc2n1	11.2µM*	?	-3.0	1.58µM*	-7.0
Clc1cccc(/C=N/Nc2ncnc3ccccc23)c1	4.47µM*	?	0.1	1.26µM*	-13.6
CCN(CC)Cc1c(C(=O)N/N=C/c2c(Cl)cccc2Cl)nnn1-c1nonc1N	12.7%	16.4%	-3.3	-1.6%	10.0
CCOC(=O)C1(C)C=C(Nc2ccc(O)cc2)C(=O)N1c1ccc(O)cc1 (stereo not drawn)	?	?	-49.2*	-26.8%	10.6
C=C[C@@]1(C)CC[C@H]2C(=CC[C@@H]3[C@]2(C)CCC[C@@]3(C)C(=O)O)C1	0.2%	.	10.8	-68.3%	.
COC(=O)c1cc(Nc2cc(C)c3c(O)cccc3n2)cc(C(=O)OC)c1	2.3%	?	0.4	?	-27.9
O=C(COc1ccc(Cl)cc1)Nc1ccc(C(=O)O)cc1NC(=O)COc1ccc(Cl)cc1	-0.9%	2.6%	.	0.2%	-25.8
CC(C)(C)c1nnc(N/N=C/c2ccc(Br)cc2)n(N)c1=O	2.82µM*	13.7%	2.0	2.82µM*	-21.3
COC(=O)c1ccc2c(=O)n(-c3ccccc3F)c(=S)[nH]c2c1	5.62µM*	18.3µM*	-1.6	3.16µM*	-12.7
COC(=O)c1cccc(Nc2nc3ccccc3nc2C)c1	12.6µM*	?	0.7	-27.4%	0.8
CCN(CC)c1ccc(/C=N/NC(=O)c2cccc(S(=O)(=O)Nc3ccccc3OC)c2)c(O)c1	4.47µM*	-14.4%	-2.3	2.51µM*	-10.4
CC[C@@H]1Cn2c(c3nc(-c4cc(Cl)cc(Cl)c4Cl)nc-3n(C)c2=O)N1	?	.	-0.4	8.91µM*	.
NC(=O)c1c(NC(=O)Cn2cc([N+](=O)[O-])cn2)sc2c1CCCC2	1.9%	-4.8%	-1.1	?	-2.6
CC(=N\NC(=O)c1ccccc1)/C(=N/O)C(=O)Nc1ccccc1	?	5.2%	1.4	5.01µM*	-8.7
Cc1nc(S/C(=C\c2ccc(-c3ccc(C(=O)O)c(Cl)c3)o2)C(=O)O)n[nH]1	-1.6%	-4.7%	-0.8	11.4%	4.0
Fc1ccc(NC(=S)NCc2ccccc2Cl)cc1	14.1µM*	-16.1%	1.1	7.08µM*	-11.7
Cc1ccc(NC(=S)NCC(O)c2ccccc2)c(C)c1 (stereo not drawn)	4.2%	-3.0%	7.3	-77.6%	3.6
Cc1ccc(NC(=O)CCC(=O)N/N=C/c2ccc(O)cc2O)cc1	-5.2%	18.3µM*	2.8	-33.3%	-4.9
CC(=O)NC(Cc1ccccc1F)C(=O)NC1CCN(C(=O)NCc2ccccc2)CC1 (stereo not drawn)	-8.4%	-2.6%	1.1	0.5%	-8.7
S=C(NCCCN1CCOCC1)Nc1ccc(Cl)cc1Cl	-3.1%	1.6%	-2.6	-13.4%	-7.4
O=C(Nc1cccc(S(=O)(=O)NCc2ccco2)c1)c1cccc(Cl)c1	.	0.0%	.	.	.
Cc1onc(-c2ccccc2)c1C(=O)N/N=C/C=C/c1ccccc1	3.16µM*	?	-0.5	2.24µM*	-5.1
C=C(C)C(=O)OCCCCCCCCCC	-3.3%	.	.	26.5%	.
